The results in this text go back to PubChem BioAssay.

What is called inhibition is the drop in the measured response relative to a control, in per cent.

Structures are written as SMILES. Activity calls are given as the source filed them.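 Rule for the calls, unless noted: active = inhibition above 20% together with a positive visual image hit; inconclusive = visual image hit but inhibition not above 20%; inactive = no visual image hit.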

Experiment [1] can be described thus: inhibitors of TNFa-induced NFkB p65 translocation, primary screen, imaging, HUVEC, MLSMR starter and 10KST1 sets (AID 438).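 For inhibition: signal is the nuclear over cytoplasmic p65 intensity ratio per well.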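 Note: compound added about 3h40 before a 20 min TNFalpha stimulation.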 To be noted: HUVEC TNFa-induced p65 nuclear translocation; cell count: measured here: nuclei count (cytotoxicity indicator), at 2.08 µM; inhibition: at 2 µM, stronger effect = higher value, 0% TNFa-plus-vehicle, 100% no-TNFa wells.
Experiment [2] is described as follows: inhibitors of mutant huntingtin aggregation, primary screen, imaging, exon1htt(103Q)mCFP cells, high-content imaging (AID 483;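 active = visual image review flags a hit and inhibition of aggregation exceeds 20%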;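 note: compound exposure lasted 3 days before fixation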;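 for nuclei count: percent of the per-plate median nuclei count of sample wells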). To be noted: exon1htt(103Q)mCFP cell line, aggregate imaging, at 2 µM; inhibition of aggregation: stronger effect = higher value; nuclei count: measured here: cell count, toxicity.
Experiment [3] in a line: inhibitors of E-selectin induction by TNFa, primary screen, imaging, HUVEC, immunofluorescence, MLSMR starter and 10KST1 sets (AID 487;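 active = visually confirmed hit in the image check and inhibition above 20%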;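 for inhibition: signal is fraction of cell area covered by stained E-selectin grains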;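 for nuclei count: 100% = median nuclei count of all wells on the same plate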). To be noted: HUVEC TNFalpha-induced E-selectin immunofluorescence imaging, at 2 µM; inhibition: stronger effect = higher value; nuclei count: measured here: cell number, toxicity.
In experiment [4] the target is Voltage-gated potassium channel subunit beta-2 (Rattus norvegicus) (UniProt P62483). The experiment can be described thus: KvBeta enzyme negative modulators, primary screen, biochemical, NADPH fluorescence (AID 622;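 active = fluorescence slope higher than the sample average by over 3 SD, cut at about -0.22 in these data, passing the limit was not always enough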;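 note: slope of raw intensity against log time taken from 70 to 1610 s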). To be noted: recombinant KvBeta, 4-cyanobenzaldehyde reduction, at 10 µM, stronger effect = higher value.
The target is the same in experiment [5]. In words: KvBeta positive modulators, primary screen, biochemical, NADPH fluorescence (AID 623;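 active = NADPH fluorescence slope more negative than the mean of all samples by about 3 SD, 99.7% confidence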;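 note: fluorescence intensity change per second fitted from 20 to 320 s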). To be noted: Recombinant KvBeta, NADPH fluorescence decrease slope, 10 min; at 10 µM; stronger effect = lower value.
Experiment [6] has as its target Alpha-2C adrenergic receptor (Homo sapiens) (UniProt P18825). The experiment can be described thus: modulators of alpha2C/GIRK thallium flux, primary screen, cell-based, HEK293 alpha2C/GIRK1/2 (AID 624;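 active = fluorescence slope after compound addition differing from the mean of all screened samples at 99.7% confidence, in either direction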;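 note: slope of fluorescence ratio to pre-addition baseline per second over 15 to 24 s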). To be noted: thallium flux BTC fluorescence, at 10 µM, actives lie on both sides.
The nature of experiment [7]: inhibitors of Sendai virus-induced IRF3 signaling, primary screen, TLR/RLR signaling modifier project, cell-based, Sendai virus stimulus, luciferase, 10K MLSCN set (AID 602276;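 active = inhibition at or above 50% at 10 µM; inactive = inhibition below 50%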;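 note: firefly luciferase from ISG56 promoter only with Renilla not read in this screen; 0% = Sendai virus plus DMSO and 100% = medium plus DMSO without virus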). To be noted: HEK293 RL24 IRF3 luciferase reporter, at 10 µM, stronger effect = higher value.
Experiment [8] is described as follows: inhibitors of poly I:C-induced TLR3 signaling, primary screen, cell-based, poly I:C stimulus, luciferase, 10K MLSCN set (AID 602277;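 active = inhibition of the reporter signal at or above 50%; inactive = inhibition below 50%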). To be noted: HEK293-TLR3 RL24 IRF3 luciferase reporter, at 10 µM, stronger effect = higher value. For orientation: In a reporter assay the amount or activity of a reporter protein is the signal.

Sequence of Voltage-gated potassium channel subunit beta-2 (Rattus norvegicus) (P62483 whole entry, looked up): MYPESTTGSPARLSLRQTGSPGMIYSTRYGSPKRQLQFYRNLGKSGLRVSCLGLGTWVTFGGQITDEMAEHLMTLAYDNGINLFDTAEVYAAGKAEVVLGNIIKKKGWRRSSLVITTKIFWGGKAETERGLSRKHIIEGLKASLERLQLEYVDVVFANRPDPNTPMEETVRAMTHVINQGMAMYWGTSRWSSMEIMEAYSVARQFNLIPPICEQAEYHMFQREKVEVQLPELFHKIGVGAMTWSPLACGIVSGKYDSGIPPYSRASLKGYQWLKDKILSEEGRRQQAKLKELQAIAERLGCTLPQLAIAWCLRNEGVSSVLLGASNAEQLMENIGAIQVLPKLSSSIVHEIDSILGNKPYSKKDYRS
Sequence of Alpha-2C adrenergic receptor (Homo sapiens) (P18825 whole entry, looked up): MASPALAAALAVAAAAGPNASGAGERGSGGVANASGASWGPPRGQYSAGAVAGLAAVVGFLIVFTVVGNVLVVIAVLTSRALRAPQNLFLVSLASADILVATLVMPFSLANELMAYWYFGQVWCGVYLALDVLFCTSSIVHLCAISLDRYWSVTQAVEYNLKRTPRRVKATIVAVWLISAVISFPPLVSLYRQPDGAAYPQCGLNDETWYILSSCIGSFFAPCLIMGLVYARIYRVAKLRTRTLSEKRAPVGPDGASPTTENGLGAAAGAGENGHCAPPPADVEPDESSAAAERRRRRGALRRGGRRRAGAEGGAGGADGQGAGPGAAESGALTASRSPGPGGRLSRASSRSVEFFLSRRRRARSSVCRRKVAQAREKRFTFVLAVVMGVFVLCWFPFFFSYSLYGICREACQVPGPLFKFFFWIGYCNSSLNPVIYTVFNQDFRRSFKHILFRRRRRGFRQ

In the case of `C/C=C/COC(=O)c1[nH]c2c(c1C)C(=O)CC(c1ccco1)C2` (centres undefined), the cell count in experiment [1] came out at 582. Besides, the inhibition in experiment [1] is 13.8% (inactive); in experiment [3] it was -141% (inactive); in experiment [7], 25.7% (inactive); in experiment [8] it was 82.7% (active). For the same compound, the inhibition of aggregation in experiment [2] is 4.4% (inactive). The nuclei count in experiment [2] was determined as 3.3%; in experiment [3] it was 97%. The fluorescence slope in experiment [4] is -0.496 (inactive). In addition, the NADPH fluorescence slope in experiment [5] is -1.1e-06 (inactive). In experiment [6], the slope was 0.00708 (inactive).

On to `CN(C(=O)c1ccccn1)c1nnc(-c2cccnc2)s1`, for which the cell count in experiment [1] was 622. The inhibition in experiment [1] was -8.7% (inactive); in experiment [3] it was -52.7% (inactive); in experiment [7], 0.693% (inactive); in experiment [8], -16.2% (inactive). In addition, the inhibition of aggregation in experiment [2] was 11.2% (inactive). Besides, the nuclei count worked out at 93.2% in experiment [2] and 106% in experiment [3]. Further, the fluorescence slope in experiment [4] was -0.489 (inactive). Also, the NADPH fluorescence slope in experiment [5] was -5.1e-05 (inactive). Further, the slope in experiment [6] was 0.0044 (inactive).

`O=C(C1CCCN(S(=O)(=O)c2cccnc2)C1)N1CCN(c2ccccn2)CC1` (centres undefined): in experiment [1], the cell count is 671. Besides, the inhibition is -0.3% (inactive) in experiment [1], -1.7% (inactive) in experiment [3], 5.38% (inactive) in experiment [7] and 14% (inactive) in experiment [8]. In experiment [2], the inhibition of aggregation was -27.9% (inactive). Also, the nuclei count in experiment [2] and in experiment [3] was 108% in each case. The fluorescence slope in experiment [4] was -0.581 (inactive). In addition, in experiment [5], the NADPH fluorescence slope is -1.6e-05 (inactive). The slope in experiment [6] was 0.00648 (inactive).

Regarding `CCN(C(=O)CCc1nc(-c2ccccc2F)no1)c1cc(OC)ccc1OC`, in experiment [1], the cell count was determined as 403. Besides, the inhibition is 6.7% (inactive) in experiment [1], -20.9% (inactive) in experiment [3], -11.3% (inactive) in experiment [7] and -31% (inactive) in experiment [8]. Also, the inhibition of aggregation in experiment [2] is -4.7% (inactive). Further, the figures for the nuclei count in experiment [2] and in experiment [3] were 110% and 115%, respectively. Besides, the fluorescence slope in experiment [4] is -0.425 (inactive). The NADPH fluorescence slope in experiment [5] was 1.9e-05 (inactive). The slope in experiment [6] is 0.00445 (inactive).

As for `COc1ccc(CN(CC(=O)NCc2ccco2)C(=O)CCC(=O)Nc2nccs2)cc1`, the cell count in experiment [1] came to 438. Moreover, the inhibition in experiment [1] was 3.6% (inactive); in experiment [3] it was -24.4% (inactive); in experiment [7] it was 11.3% (inactive); in experiment [8] it was 12.7% (inactive). In experiment [2], the inhibition of aggregation was -4.3% (inactive). Besides, the nuclei count in experiment [2] worked out at 102%; in experiment [3], 114%. Further, in experiment [4], the fluorescence slope was -0.403 (inactive). Moreover, in experiment [5], the NADPH fluorescence slope was -3.8e-05 (inactive). Moreover, in experiment [6], the slope was 0.00588 (inactive).

On to `COc1ccc(OCC(=O)N2CC3(C)CC2CC(C)(C)C3)cc1` (centres undefined), for which, in experiment [1], the cell count amounted to 403. Further, the inhibition in experiment [1] was -0.6% (inactive); in experiment [3], -55.8% (inactive); in experiment [7] it was 20% (inactive); in experiment [8] it was 26.7% (inactive). Further, the inhibition of aggregation in experiment [2] was -6.4% (inactive). In addition, the nuclei count worked out at 122% in experiment [2] and 97.4% in experiment [3]. In experiment [4], the fluorescence slope was -0.495 (inactive). For the same compound, in experiment [5], the NADPH fluorescence slope is -6.6e-06 (inactive). Further, the slope in experiment [6] was 0.004 (inactive).

Take `NC(=O)CN1C(=O)C(O)(CC(=O)c2ccccc2O)c2ccccc21` (centres undefined): in experiment [1], the cell count turned out to be 641. Also, the inhibition in experiment [1] is -0.3% (inactive); in experiment [3] it was -65.3% (inactive); in experiment [7], 12.7% (inactive); in experiment [8], 38.5% (inactive). In addition, in experiment [2], the inhibition of aggregation is -4.7% (inactive). Moreover, the nuclei count was found to be 122% in experiment [2] and 133% in experiment [3]. Further, in experiment [4], the fluorescence slope is -0.395 (inactive). Moreover, the NADPH fluorescence slope in experiment [5] is -4.6e-05 (inactive). In addition, the slope in experiment [6] was 0.00547 (inactive).

For the compound `COc1cccc(OC)c1OCCCSc1nc(C)cc(=O)[nH]1`, the cell count in experiment [1] was 402. In addition, the inhibition in experiment [1] was -1.6% (inactive); in experiment [3], 24.3% (inactive); in experiment [7], -9.76% (inactive); in experiment [8], -3.85% (inactive). For the same compound, the inhibition of aggregation in experiment [2] is 1.1% (inactive). Besides, the nuclei count in experiment [2] is 108%; in experiment [3], 97.1%. The fluorescence slope in experiment [4] is -0.422 (inactive). For the same compound, in experiment [5], the NADPH fluorescence slope was -2.1e-05 (inactive). The slope in experiment [6] is 0.00519 (inactive).

For `Cc1ccc2[nH]c(=O)c3cc(C(=O)NCCN4CCN(C)CC4)sc3c2c1`, in experiment [1], the cell count worked out at 526. Besides, the inhibition in experiment [1] is -0.5% (inactive); in experiment [3], -14.1% (inactive); in experiment [7], 10.4% (inactive); in experiment [8], 90.4% (active). Also, the inhibition of aggregation in experiment [2] is 2.4% (inactive). Besides, the nuclei count in experiment [2] was 60%; in experiment [3], 116%. In experiment [4], the fluorescence slope was -0.229 (active). For the same compound, the NADPH fluorescence slope in experiment [5] was -4.2e-06 (inactive). The slope in experiment [6] was 0.00573 (inactive).

Consider `COc1ccccc1NC(=O)C1=C(C)Nc2nnnn2C1c1ccccc1OC` (centres undefined), for which the cell count in experiment [1] is 453. For the same compound, the inhibition in experiment [1] was -0.5% (inactive); in experiment [3] it was 8.8% (inactive); in experiment [7], 10.5% (inactive); in experiment [8], 33.5% (inactive). Further, in experiment [2], the inhibition of aggregation was -7.9% (inactive). Besides, the nuclei count turned out to be 90.1% in experiment [2] and 82.2% in experiment [3]. Besides, in experiment [4], the fluorescence slope is -0.415 (inactive). The NADPH fluorescence slope in experiment [5] is 7.3e-06 (inactive). The slope in experiment [6] is 0.00379 (inactive).

On to `O=C(Nc1nnc(N2CCCCCC2)s1)c1cc(-c2ccc(Br)cc2)on1`, for which the cell count in experiment [1] came out at 890. Further, the inhibition in experiment [1] is 1.2% (inactive); in experiment [3], -76.6% (inactive); in experiment [7], 5.43% (inactive); in experiment [8], 23.2% (inactive). Besides, in experiment [2], the inhibition of aggregation is 5.2% (inactive). The nuclei count came to 85.6% in experiment [2] and 120% in experiment [3]. Also, the fluorescence slope in experiment [4] was -0.612 (inactive). The NADPH fluorescence slope in experiment [5] is -2.8e-06 (inactive). In addition, the slope in experiment [6] was 0.00651 (inactive).

Take `Cc1cc(C)nc(SCCS(=O)Cc2ccc(Cl)cc2)n1` (centres undefined): in experiment [1], the cell count came out at 306. Moreover, the inhibition is -3.8% (inactive) in experiment [1], 32.1% (inactive) in experiment [3], 5.96% (inactive) in experiment [7] and 8.92% (inactive) in experiment [8]. Further, the inhibition of aggregation in experiment [2] is -16.7% (inactive). In addition, the nuclei count amounted to 108% in experiment [2] and 95% in experiment [3]. The fluorescence slope in experiment [4] is -0.503 (inactive). For the same compound, the NADPH fluorescence slope in experiment [5] was 6.2e-06 (inactive). In experiment [6], the slope is 0.00559 (inactive).

Regarding `O=C(NCC(=O)N(Cc1cccs1)C(C(=O)NC1CCCC1)c1ccncc1)c1ccco1` (centres undefined), the cell count in experiment [1] was 478. The inhibition is -2.9% (inactive) in experiment [1], -26.6% (inactive) in experiment [3], 13.3% (inactive) in experiment [7] and 16.2% (inactive) in experiment [8]. The inhibition of aggregation in experiment [2] is -19.3% (inactive). Further, the nuclei count in experiment [2] came to 107%; in experiment [3] it was 114%. The fluorescence slope in experiment [4] was -0.25 (inactive). Further, the NADPH fluorescence slope in experiment [5] was -2e-05 (inactive). Further, the slope in experiment [6] was 0.00557 (inactive).

For `COc1ccc(-c2nnc(SCC(=O)NC(C)c3ccccc3)o2)cc1` (centres undefined), the cell count in experiment [1] came to 617. For the same compound, the inhibition was 4.4% (inactive) in experiment [1], -7.4% (inactive) in experiment [3], 5.82% (inactive) in experiment [7] and 18.9% (inactive) in experiment [8]. Moreover, in experiment [2], the inhibition of aggregation was -59% (inactive). Besides, the nuclei count in experiment [2] turned out to be 104%; in experiment [3] it was 111%. Also, the fluorescence slope in experiment [4] was -0.593 (inactive). In experiment [5], the NADPH fluorescence slope is -2.5e-05 (inactive). The slope in experiment [6] was 0.00661 (inactive).
